Shiga inhibitor: inhibitors of Shiga toxin in Vero cells; Vero cells, Shiga toxin protein synthesis inhibition reporter; inhibition, % at 38.7 µM; 9.2% of 290,000 active; in the data active = inhibition mostly above about 28%, no sharp cut-off; inactive = mostly below about 43%
Cycloheximide cs: counter-screen hit for Shiga toxin inhibitors, cycloheximide; max response, %; cell reporter, cycloheximide protein synthesis inhibition counterscreen; AID 2314; 12% of 300,000 active; in the data active = max response mostly above about 13%, no sharp cut-off; inactive = mostly below about 14%; also: read at 38.3 µM for the half of the compounds with a filed dose
LmPK inhibitor: LmPK (Leishmania mexicana) enzyme inhibition; purified LmPK, Kinase-Glo ATP luminescence, 1 h; Potency, µM (titrated, usually from 57.5 µM), usual class: inhibitors; 0.37% of 290,000 active
Target sequence (Q27686 whole entry, looked up): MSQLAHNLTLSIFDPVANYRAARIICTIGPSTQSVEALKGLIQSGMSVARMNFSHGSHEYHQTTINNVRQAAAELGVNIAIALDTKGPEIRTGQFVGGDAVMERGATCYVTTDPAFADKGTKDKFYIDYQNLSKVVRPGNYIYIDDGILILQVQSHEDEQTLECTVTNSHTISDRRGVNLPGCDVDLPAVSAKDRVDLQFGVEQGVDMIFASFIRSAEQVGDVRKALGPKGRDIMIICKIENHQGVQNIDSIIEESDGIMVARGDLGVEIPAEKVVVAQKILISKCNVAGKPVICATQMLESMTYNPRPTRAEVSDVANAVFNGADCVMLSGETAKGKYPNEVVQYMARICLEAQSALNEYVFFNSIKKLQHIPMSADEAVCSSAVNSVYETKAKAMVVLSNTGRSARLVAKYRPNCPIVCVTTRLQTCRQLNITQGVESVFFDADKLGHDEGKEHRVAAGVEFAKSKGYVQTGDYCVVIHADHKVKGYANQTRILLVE
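Screened at intermediate enzyme activity to detect both inhibitors and activators: LmPK at 0.1 nM, with a 0.5 nM enzyme column as activation reference. PEP 0.5 mM, ADP 0.1 mM; ATP detected by luminescence after 1 h.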
Sm TGR inh: S. mansoni TGR enzyme inhibition; Potency, µM (doses to about 114 µM), usual class: inhibitors; purified TGR, DTNB reduction, TNB absorbance 405 nm; Q962Y6; AID 485364; 3% of 360,000 active; also: nearly all actives have a fitted effect of over 60% in size
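TGR 20 nM + NADPH 100 uM (dispensed conc.), cpd preinc 15 min RT; start with NADPH (500 uM addition) then DTNB (15 mM addition). Kinetic TNB absorbance, 405 nm filter. Four-parameter Hill fit across titration.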
Tb PYK inh: T. brucei pyruvate kinase inhibition. Q57TT1. TbPYK enzyme, Kinase-Glo Plus ATP luminescence, 45 min. Potency, µM (series often up to 76.8 µM), hits mostly inhibitors. 0.12% of 410,000 active. AID 624173; also: nearly all actives have a fitted effect of over 50% in size
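ADP (130 uM final) triggers the TbPYK reaction after compound addition; incubation is 45 min at room temperature. Kinase-Glo Plus is then added and luminescence imaged. Normalized data are fitted to concentration-effect curves.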
FBPA Giardia inh: inhibitors of Giardia lamblia fructose-1,6-bisphosphate aldolase; A8B2U2; Potency, µM (titrated, usually from 59.6 µM), actives largely listed as inhibitors; purified Giardia FBPA; AID 2451; 0.71% of 290,000 active; also: nearly all actives have a fitted effect of over 55% in size
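Giardia FBPA (40 nM reagent) was preincubated 10 min at RT with compound (up to 57.5 uM final), then substrate plus GAPDH/TPI/NAD/arsenate coupling system with diaphorase/resazurin was added; resorufin fluorescence (525/598 nm) was read after 20 min.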
Each line names hits and unclear results; the compound was inactive in the other large screens. Many of the other results were omitted from the sample, so hits are more common in it than they were. Unless noted, calls follow the shape of the dose curve; as a rule, active = well fitted curve in the direction sought with a large enough effect; inconclusive = small, poorly fitted or top-dose-only effect, or another doubt; inactive = no such curve, though single readings can be large; an effect the other way counts as inactive or inconclusive.

CCN1C(=O)[C@H]2[C@@H](c3ccc(-c4ccc(OC)cc4)cc3)N[C@@](CC(C)C)(C(=O)OC)[C@H]2C1=O	Sm TGR inh inconclusive (no result: Shiga inhibitor, Cycloheximide cs, LmPK inhibitor, FBPA Giardia inh)
COc1ccc(C(=O)NNC(=O)C2CCN(S(=O)(=O)c3ccc(C)cc3)CC2)cc1	none
CC(N=c1ccccn1C(=O)Nc1ccc(Cl)cc1)c1ccco1 (stereo not drawn)	Shiga inhibitor 65, Cycloheximide cs 49
CCOc1ccc(-n2nc(CO)c(C(=O)NCCCc3ccccc3)n2)cc1	none (no result: Shiga inhibitor, Cycloheximide cs, LmPK inhibitor, FBPA Giardia inh)
COc1ccccc1CNC(=O)C1CCN(S(=O)(=O)c2ccc3c(c2)CCCN3C(C)=O)CC1	none (no result: Shiga inhibitor, Cycloheximide cs, LmPK inhibitor, FBPA Giardia inh)
Cc1cc(N2CCCC2)nc2ccc(NC(=S)NCCCOC(C)C)cc12	Sm TGR inh 20µM
CS(=O)(=O)NCc1csc(-c2ccccc2)n1	none
Cc1cc(-c2csc(NC(=O)c3cccc(S(=O)(=O)N(C)C)c3)n2)c(C)n1-c1ccccc1	Shiga inhibitor 39
O=C(Nc1nccs1)c1ccc(N2C(=O)[C@@H]3[C@H](C2=O)[C@H]2C=C[C@@H]3C2)cc1	Shiga inhibitor 54, Cycloheximide cs 26
O=C(O)c1ccc2oc(SCC(=O)N3CCCCC3)nc2c1	Shiga inhibitor 58.0, Cycloheximide cs 22.9
COc1ccccc1NC(=O)CSc1nncn2c1cc1sccc12	none (no result: Shiga inhibitor, Cycloheximide cs, LmPK inhibitor, FBPA Giardia inh)
COc1cccc(OC)c1C1=CC(=O)C[C@H](c2ccc3c(c2)OCO3)C1	none (no result: Shiga inhibitor, Cycloheximide cs, LmPK inhibitor, FBPA Giardia inh)
Cc1ccccc1-c1noc(-c2cccnc2N2CCN(c3ccccc3)CC2)n1	none (no result: Shiga inhibitor, Cycloheximide cs, LmPK inhibitor, FBPA Giardia inh)
Cc1cc2cc(NC(=O)c3ccco3)ccc2[nH]1	Shiga inhibitor 137.0, Cycloheximide cs 61.2, FBPA Giardia inh inconclusive
COc1ccc(C(=O)c2ccccc2)c(O)c1	Shiga inhibitor active, Cycloheximide cs 26
O=C(Nc1nccs1)c1ccc(N2C(=O)C3CCCCC3C2=O)cc1 (stereo not drawn)	Shiga inhibitor 70, Cycloheximide cs 37 (no result: Sm TGR inh)
Cc1cccc2nc(-c3cccc(NC(=O)Cc4ccccc4)c3)cn12	none
C=C(C)COc1ccc(-c2ncncc2Oc2ccc(OC)cc2)c(O)c1	Shiga inhibitor 85, Cycloheximide cs 28
CCOC(=O)CNC(=O)c1cc2c(=O)oc3ccccc3c2s1	none (no result: Shiga inhibitor, Cycloheximide cs, LmPK inhibitor, FBPA Giardia inh)
CC(C)NC(=O)C1=CC(c2ccc3c(c2)OCO3)=NS(=O)(=O)N1C	none (no result: Shiga inhibitor, Cycloheximide cs, LmPK inhibitor, FBPA Giardia inh)
CCOc1ccc(NC(=O)CN2C(=O)CSC2=O)cc1	Shiga inhibitor 79, Cycloheximide cs 15
O=C(CSc1nc(-c2ccco2)cc(C(F)(F)F)n1)N1CCN(c2ccc(Cl)cc2)CC1	none
CN1CCN(c2ccc(Cl)cc2N)CC1	Cycloheximide cs 11
COc1ccccc1N1CCN(C(=O)/C=C/c2c(Cl)nc3ccccn23)CC1	none
COc1ccc(-n2c(SCC(=O)Nc3nnc(C)s3)nc3c([nH]c4ccccc43)c2=O)cc1	none (no result: Shiga inhibitor, Cycloheximide cs, LmPK inhibitor, FBPA Giardia inh)
O=S(=O)(NCc1csc(-c2cccs2)n1)c1cccs1	Shiga inhibitor 53, Cycloheximide cs 18
CN(C)CCNC(=O)C1(O)c2cc(Br)ccc2NC(=O)N1c1ccc(Cl)cc1 (stereo not drawn)	none
O=C(NC(=S)Nc1cccc(Cl)c1N1CCCCC1)c1ccc2c(c1)OCCO2	Cycloheximide cs 20
O=C(O)C1CCCCC1C(=O)N1CC=C(c2ccccc2)CC1 (stereo not drawn)	Shiga inhibitor 53, Cycloheximide cs 27
Oc1oc(-c2ccccc2)nc1C=Nc1ccccc1	Shiga inhibitor 115, Cycloheximide cs 46
COc1ccccc1N1C(=O)c2ccc(C(=O)Nc3ccccc3O)cc2C1=O	Cycloheximide cs 11.2
CC(=O)C1=C(c2ccc(Cl)c(Cl)c2)N(C(C)=O)n2cnnc2S1	Sm TGR inh 10µM (no result: Shiga inhibitor, Cycloheximide cs, LmPK inhibitor, FBPA Giardia inh)
COc1ccc(C(=O)Nc2nnc(Cc3ccc(OC)c(OC)c3)s2)cc1	Cycloheximide cs 11
CC[C@H](C)[C@H](NC(=O)[C@@H](N)Cc1ccc(O)cc1)C(=O)NCC(=O)N[C@@H](CO)C(=O)N[C@@H](CCCN=C(N)N)C(N)=O	none (no result: LmPK inhibitor, Sm TGR inh, Tb PYK inh)
CCC(NS(=O)(=O)c1ccc(OC)cc1)C(=O)NCCc1ccccc1 (stereo not drawn)	none
Cc1ccc(NC(=O)Nc2ccon2)cc1	Shiga inhibitor 66, Cycloheximide cs 40
